# Measured values as given in PubChem BioAssay AID1159580 (chemical genetic matrix, 2015).
# In all, about 5,500 compounds went through this assay and about 2,000 (36%) were called active. Roughly 18% stayed inconclusive and do not appear here. The list shows a part of the results. Unmarked numbers belong to inactive results. No stated cut-off is given here; in the data, active means normalized growth mostly below about 0.91 (no sharp cut-off); inconclusive means no clear call, values can overlap the other calls; inactive means mostly above about 0.92.
# Test: chemical genetic growth profiling, strain panel (AID 1159580);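 further: tested at 20 µM; growth read once vehicle control cultures reached saturation at 30 °C; 1 = growth at the plate median or of vehicle wells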
# Details: S. cerevisiae deletion strains, growth OD
smiles,measurement,setting,value
O=C(NOC(=O)c1ccccc1)c1ccccc1,normalized growth,"locus YAR019C, strain CDC15, stronger effect = lower value",0.0906 (active)
same,normalized growth,"locus YBL105C, strain PKC1, stronger effect = lower value",0.0874 (active)
same,normalized growth,"locus YBR135W, strain CKS1, stronger effect = lower value",0.0902 (active)
same,normalized growth,"locus YBR136W, strain MEC1, stronger effect = lower value",0.0871 (active)
same,normalized growth,"locus YBR160W, strain CDC28, stronger effect = lower value",0.091 (active)
same,normalized growth,"locus YDL017W, strain CDC7, stronger effect = lower value",0.0875 (active)
same,normalized growth,"locus YDL028C, strain MPS1, stronger effect = lower value",0.0868 (active)
same,normalized growth,"locus YDL101C, strain DUN1, stronger effect = lower value",0.102 (active)
same,normalized growth,"locus YDL108W, strain KIN28, stronger effect = lower value",0.0859 (active)
same,normalized growth,"locus YDL132W, strain cdc53, stronger effect = lower value",0.0913 (active)
same,normalized growth,"locus YDL214C, strain PRR2, stronger effect = lower value",0.0898 (active)
same,normalized growth,"locus YDR052C, strain DBF4, stronger effect = lower value",0.0867 (active)
same,normalized growth,"locus YDR054C, strain cdc34, stronger effect = lower value",0.0943 (active)
same,normalized growth,"locus YDR226W, strain ADK1, stronger effect = lower value",0.0848 (active)
same,normalized growth,"locus YDR477W, strain SNF1, stronger effect = lower value",0.0987 (active)
same,normalized growth,"locus YER123W, strain YCK3, stronger effect = lower value",0.0956 (active)
same,normalized growth,"locus YER133W, strain GLC7, stronger effect = lower value",0.0938 (active)
same,normalized growth,"locus YFL009W, strain cdc4, stronger effect = lower value",0.093 (active)
same,normalized growth,"locus YFL029C, strain CAK1, stronger effect = lower value",0.089 (active)
same,normalized growth,"locus YFR003C, strain YPI1, stronger effect = lower value",0.0861 (active)
same,normalized growth,"locus YFR019W, strain FAB1, stronger effect = lower value",0.101 (active)
same,normalized growth,"locus YFR028C, strain CDC14, stronger effect = lower value",0.0859 (active)
same,normalized growth,"locus YGR040W, strain KSS1, stronger effect = lower value",0.103 (active)
same,normalized growth,"locus YGR052W, strain FMP48, stronger effect = lower value",0.111 (active)
same,normalized growth,"locus YGR092W, strain DBF2, stronger effect = lower value",0.104 (active)
same,normalized growth,"locus YHR030C, strain SLT2, stronger effect = lower value",0.114 (active)
same,normalized growth,"locus YHR079C, strain IRE1, stronger effect = lower value",0.112 (active)
same,normalized growth,"locus YHR082C, strain KSP1, stronger effect = lower value",0.153 (active)
same,normalized growth,"locus YHR205W, strain SCH9, stronger effect = lower value",-0.00347 (active)
same,normalized growth,"locus YIL147C, strain SLN1, stronger effect = lower value",0.0859 (active)
same,normalized growth,"locus YJL095W, strain BCK1, stronger effect = lower value",0.107 (active)
same,normalized growth,"locus YJL128C, strain PBS2, stronger effect = lower value",0.097 (active)
same,normalized growth,"locus YJL157C, strain FAR1, stronger effect = lower value",0.0897 (active)
same,normalized growth,"locus YJR016C, strain ILV3, stronger effect = lower value",0.0894 (active)
same,normalized growth,"locus YJR066W, strain TOR1 (second series), stronger effect = lower value",0.0928 (active)
same,normalized growth,"locus YJR066W, strain TOR1, stronger effect = lower value",0.133 (active)
same,normalized growth,"locus YKL048C, strain ELM1, stronger effect = lower value",0.111 (active)
same,normalized growth,"locus YKL067W, strain YNK1, stronger effect = lower value",0.0892 (active)
same,normalized growth,"locus YKL101W, strain HSL1, stronger effect = lower value",0.103 (active)
same,normalized growth,"locus YKL193C, strain SDS22, stronger effect = lower value",0.0889 (active)
same,normalized growth,"locus YKL203C, strain TOR2, stronger effect = lower value",0.097 (active)
same,normalized growth,"locus YLR113W, strain HOG1, stronger effect = lower value",0.138 (active)
same,normalized growth,"locus YLR133W, strain CKI1, stronger effect = lower value",0.0893 (active)
same,normalized growth,"locus YLR403W, strain SFP1, stronger effect = lower value",0.00282 (active)
same,normalized growth,"locus YML070W, strain DAK1, stronger effect = lower value",0.109 (active)
same,normalized growth,"locus YMR001C, strain CDC5, stronger effect = lower value",0.0891 (active)
same,normalized growth,"locus YMR205C, strain PFK2 (second series), stronger effect = lower value",0.0877 (active)
same,normalized growth,"locus YMR277W, strain FCP1, stronger effect = lower value",0.0919 (active)
same,normalized growth,"locus YNL006W, strain LST8, stronger effect = lower value",0.0825 (active)
same,normalized growth,"locus YNL020C, strain ARK1, stronger effect = lower value",0.0971 (active)
same,normalized growth,"locus YNL161W, strain CBK1, stronger effect = lower value",0.0976 (active)
same,normalized growth,"locus YNL183C, strain NPR1, stronger effect = lower value",0.109 (active)
same,normalized growth,"locus YNL207W, strain RIO2, stronger effect = lower value",0.0878 (active)
same,normalized growth,"locus YNL222W, strain SSU72, stronger effect = lower value",0.0863 (active)
same,normalized growth,"locus YNL307C, strain MCK1 (second series), stronger effect = lower value",0.112 (active)
same,normalized growth,"locus YOL078W, strain AVO1, stronger effect = lower value",0.0891 (active)
same,normalized growth,"locus YOL136C, strain PFK27, stronger effect = lower value",0.0994 (active)
same,normalized growth,"locus YOR061W, strain CKA2, stronger effect = lower value",0.0894 (active)
same,normalized growth,"locus YOR119C, strain RIO1, stronger effect = lower value",0.108 (active)
same,normalized growth,"locus YOR231W, strain MKK1, stronger effect = lower value",0.111 (active)
same,normalized growth,"locus YOR329C, strain SCD5, stronger effect = lower value",0.0866 (active)
same,normalized growth,"locus YPL031C, strain PHO85, stronger effect = lower value",0.102 (active)
same,normalized growth,"locus YPL153C, strain RAD53, stronger effect = lower value",0.0967 (active)
same,normalized growth,"locus YPL204W, strain HRR25, stronger effect = lower value",0.1 (active)
same,normalized growth,"locus YPL209C, strain IPL1, stronger effect = lower value",0.0841 (active)
same,normalized growth,"locus YPL256C, strain CLN2, stronger effect = lower value",0.167 (active)
same,normalized growth,"locus YPR025C, strain CCL1, stronger effect = lower value",0.091 (active)
same,normalized growth,"locus YPR106W, strain ISR1, stronger effect = lower value",0.0869 (active)
same,normalized growth,"locus YPR111W, strain DBF20, stronger effect = lower value",0.09 (active)
same,normalized growth,"strain NNK1, stronger effect = lower value",0.0922 (active)
same,normalized growth,"strain TSCII, stronger effect = lower value",0.0892 (active)
O=C(O)c1cc[c]([Hg][Cl])cc1,normalized growth,"locus YAL040C, strain CLN3, stronger effect = lower value",0.825 (active)
same,normalized growth,"locus YCL061C, strain MRC1 (second series), stronger effect = lower value",1.01
same,normalized growth,"locus YDR150W, strain NUM1, stronger effect = lower value",1
same,normalized growth,"locus YDR363W, strain ESC2, stronger effect = lower value",0.943
same,normalized growth,"locus YER002W, strain NOP16, stronger effect = lower value",0.757 (active)
same,normalized growth,"locus YGR078C, strain PAC10, stronger effect = lower value",0.339 (active)
same,normalized growth,"locus YMR307W, strain GAS1, stronger effect = lower value",0.981
same,normalized growth,"locus YNL128W, strain TEP1, stronger effect = lower value",0.955
same,normalized growth,"locus YNL175C, strain NOP13, stronger effect = lower value",0.918
same,normalized growth,"locus YNL197C, strain WHI3, stronger effect = lower value",0.731 (active)
same,normalized growth,"locus YNL224C, strain SQS1, stronger effect = lower value",0.948
same,normalized growth,"locus YNL322C, strain KRE1, stronger effect = lower value",1.01
same,normalized growth,"locus YOR083W, strain WHI5 (second series), stronger effect = lower value",0.77 (active)
same,normalized growth,"locus YPL055C, strain LGE1, stronger effect = lower value",0.961
